Counter-ions that a name gives are not always drawn. ± gives the standard deviation of the averaged measurements.

The subject of this experiment is mESC LDLR-Dup GFP reporter (SpCas9 MH-deletion repair). The experiment is described as follows: fraction of GFP+ cells relative to DMSO control (fold change); higher = more MH-deletion repair to in-frame LDLR (or more editing). The settings on record: 2 µM; 7 days post-transfection.
Turning to `COc1nc(OCc2cccc(-c3ccccc3)c2C)ccc1CNCCNC(C)=O` [bms202 (PD-1/PD-L1 inhibitor 2], the “fraction of GFP+ cells” value worked out at 1.04 ± 0.3. In the case of `CN(C)C(=O)c1cc2cnc(Nc3ccc(N4CCNCC4)cn3)nc2n1C1CCCC1` [Ribociclib (LEE011)], the “fraction of GFP+ cells” value worked out at 1.04 ± 0.21. Turning to `C[C@H](NC(=O)CCc1nc2ccccc2c(=O)[nH]1)c1ccccc1`, the “fraction of GFP+ cells” value was 0.781 ± 0.051. For `N=C1CCCN1Cc1[nH]c(=O)[nH]c(=O)c1Cl` [Tipiracil hydrochloride], the “fraction of GFP+ cells” value was 0.837 ± 0.26. As to `Cc1cc(Cl)ccc1OCCCC(=O)NO` [Droxinostat], the “fraction of GFP+ cells” value came to 0.706 ± 0.06. With `Cn1cc(/C=C/C(=O)c2cccc(F)c2)cc1/C=C/C(=O)NO`, the “fraction of GFP+ cells” value is 0.876 ± 0.1. `CN1CCN(c2ccc(Nc3ncc4cc(C#N)c(=O)n(C5CCCC5)c4n3)cc2)CC1`: the “fraction of GFP+ cells” value was 0.705 ± 0.077. Next, `CC(C)(Oc1ccc(CCNC(=O)c2ccc(Cl)cc2)cc1)C(=O)O` [Bezafibrate]: 1.52 ± 0.58; `O=c1[nH]c(C2CCCN2)nc2c1oc1ccc(Cl)cc12` (centres undefined): 1.11 ± 0.15. In the case of `CN1CCN(c2c(F)cc3c(=O)c(C(=O)O)cn4c3c2OCN4C)CC1` [Marbofloxacin], the “fraction of GFP+ cells” value is 1.19 ± 0.59. Next, `CN1CCc2c(c3ccccc3n2Cc2ccc(C(=O)NO)cc2)C1` [Tubastatin A HCl]: 0.623 ± 0.15. Regarding `NC(=O)c1ncn([C@@H]2O[C@H](CO)[C@@H](O)[C@H]2O)c1O` [Mizoribine], the “fraction of GFP+ cells” value turned out to be 1.05 ± 0.12. `CN(C)CC(=O)Nc1ccc2[nH]c(=O)c3ccccc3c2c1`: the “fraction of GFP+ cells” value was found to be 1.02 ± 0.06. Turning to `O=C(CCCCCCNC(=O)c1cnc(N(c2ccccc2)c2ccccc2)nc1)NO` [Ricolinostat (ACY-1215)], the “fraction of GFP+ cells” value amounted to 0.968 ± 0.11. For the molecule `O=c1ccn([C@@H]2O[C@H](CO)[C@@H](O)[C@H]2O)c(=O)[nH]1` [Uridine], the “fraction of GFP+ cells” value turned out to be 1.24 ± 0.54. As to `O=C(Nc1ccc(Cl)cc1)C1CCCN(C(=O)c2cccc(-c3ccco3)c2)C1` (centres undefined), the “fraction of GFP+ cells” value is 0.756 ± 0.13. The value for `NC(=O)c1cc(F)cc2c1C(=O)N(C1CCN(C3CCC(F)(F)CC3)CC1)C2` was 0.792 ± 0.12. For the molecule `COc1ccc(-c2oc3c(CC=C(C)C)c(O[C@@H]4O[C@H](CO)[C@@H](O)[C@H](O)[C@H]4O)cc(O)c3c(=O)c2O[C@@H]2O[C@@H](C)[C@H](O)[C@@H](O)[C@H]2O)cc1` [Icariin], the “fraction of GFP+ cells” value amounted to 1.26 ± 0.2. As to `COc1c(O)cc(O)c2c(=O)cc(-c3ccccc3)oc12` [Wogonin], the “fraction of GFP+ cells” value stood at 0.728 ± 0.15. Next, `Oc1cccc(-c2nc(N3CCOCC3)c3oc4ncccc4c3n2)c1`: 0.542 ± 0.15; `COc1nc(N)nc2c1ncn2[C@@H]1O[C@H](CO)[C@@H](O)[C@@H]1O` [Nelarabine]: 1.12 ± 0.14; `NC(=O)NO` [Hydroxyurea]: 0.829 ± 0.24. Consider `O=C(CCCCCCNC(=O)c1cnc(N(c2ccccc2)c2ccccc2Cl)nc1)NO` [Citarinostat (ACY-241)], for which the “fraction of GFP+ cells” value amounted to 0.902 ± 0.074. As to `COc1c(N2C[C@@H]3CCCN[C@@H]3C2)c(F)cc2c(=O)c(C(=O)O)cn(C3CC3)c12` [Moxifloxacin HCl], the “fraction of GFP+ cells” value was 0.624 ± 0.29.

As for `Cc1cn([C@H]2C[C@H](N=[N+]=[N-])[C@@H](CO)O2)c(=O)[nH]c1=O` [Zidovudine], the “fraction of GFP+ cells” value was 1.09 ± 0.18. Take `Cn1cc(-c2cnn3c(N)c(Br)c([C@@H]4CCCNC4)nc23)cn1`: the “fraction of GFP+ cells” value stood at 0.689 ± 0.069.

On to `O=NN(CCCl)C(=O)NCCCl` [Carmustine], for which the “fraction of GFP+ cells” value is 1 ± 0.078. Turning to `CN1CCc2c(c3ccccc3n2Cc2ccc(C(=O)NO)cc2)C1` [Tubastatin A], the “fraction of GFP+ cells” value worked out at 0.802 ± 0.093.

On to `N#Cc1c(Oc2ccc(F)c(NC(=O)Cc3cccc(C(F)(F)F)c3)c2)ccc2nc(NC(=O)C3CC3)sc12`, for which the “fraction of GFP+ cells” value was determined as 0.727 ± 0.25. Turning to `O=C(NCCS(=O)(=O)c1ccc(C(F)(F)F)cn1)c1ccc(Cl)cc1`, the “fraction of GFP+ cells” value is 1.39 ± 0.63. Consider `Nc1nc(F)nc2c1ncn2[C@@H]1O[C@H](CO)[C@@H](O)[C@@H]1O` [Fludarabine], for which the “fraction of GFP+ cells” value was found to be 0.867 ± 0.35.

With `NC(=O)c1ccccc1` [Benzamide], the “fraction of GFP+ cells” value came out at 1.01 ± 0.07.

As to `Cc1cc(N2C[C@@H](C)N[C@@H](C)C2)ncc1-c1ccc(-c2nc3c(ccn3C)c(=O)[nH]2)cc1`, the “fraction of GFP+ cells” value stood at 0.927 ± 0.33.

With `CCN1CCN(Cc2ccc(Nc3ncc(F)c(-c4cc(F)c5nc(C)n(C(C)C)c5c4)n3)nc2)CC1`, the “fraction of GFP+ cells” value was found to be 0.684 ± 0.039.

For the molecule `CCN(CC)CCCC(C)Nc1ccnc2cc(Cl)ccc12` (centres undefined) [Chloroquine Phosphate], the “fraction of GFP+ cells” value is 0.703 ± 0.14. For the molecule `C[C@H]1CNCCCN1S(=O)(=O)c1cccc2cncc(F)c12` [Ripasudil (K-115) hydrochloride dihydrate], the “fraction of GFP+ cells” value worked out at 1.31 ± 0.45. As for `COc1ccc(CCNCc2ccc(OCc3ccc(Cl)nc3)c(OC)c2)cc1OC`, the “fraction of GFP+ cells” value worked out at 1.56 ± 0.28. Next, `NC1CCN(c2c(F)cc3c(=O)c(C(=O)O)cn(C4CC4)c3c2Cl)C1` (centres undefined) [Clinafloxacin]: 0.685 ± 0.25.

Consider `CCCCCCCCCCCCCC(=S)NCCCC[C@H](NC(=O)OCc1ccccc1)C(=O)Nc1ccccc1` [Thiomyristoyl], for which the “fraction of GFP+ cells” value came out at 0.948 ± 0.9.

Source of the values: the supplement of paper PMC8387472.
